Experimental data published in PubChem BioAssay (NCATS).
“And” between values parts separate entries of the source, which are not always exact repeats. Identical values can stand only once. Results filed as inconclusive are left out. The source made the active and inactive calls. Unless noted, calls come from the whole dose curve; as a rule, active = well fitted curve in the direction sought with a large enough effect; inconclusive = small, poorly fitted or top-dose-only effect, or another doubt; inactive = no such curve, though single readings can be large; an effect the other way counts as inactive or inconclusive.

What was measured:
[1] = qHTS assay for small molecule antagonists of the retinoid-related orphan receptor gamma (ROR-gamma) signaling pathway - cell viability counter screen (AID 720652; active = well fitted curve in the direction sought with a large enough effect in the repeat runs; an effect the other way counts as inactive or inconclusive;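 note: CHO reporter cells with doxycycline-induced ROR-gamma expression; compound exposure lasted 16 hr before ATP read; % is set by controls: 0 for no effect and ±100 for the full control effect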)
In short: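 Counter screen in CHO cells carrying TET-inducible ROR-gamma and an ROR response element-luciferase reporter; cells plated 5 hr, compound pinned, doxycycline added, then 16 hr at 37 C. Viability read as intracellular ATP by CellTiter-Glo luminescence.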

[2] = qHTS assay for small molecule agonists of the antioxidant response element (ARE) signaling pathway measured by Nrf2-dependant transcriptional activity - cell viability counter screen (AID 720653; active = well fitted curve in the direction sought with a large enough effect in the repeat runs; an effect the other way counts as inactive or inconclusive; note: % is set by controls: 0 for no effect and ±100 for the full control effect); conditions: ARE-bla HepG2 viability, CellTiter-Glo ATP luminescence, 16 h; stronger effect = lower value
In short: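 ARE-bla HepG2 cells treated with compounds for 16 h at 37C; this counter screen measures viability as intracellular ATP by CellTiter-Glo luminescence after 30 min at room temperature.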

[3] = qHTS Assay for Identifying Gametocytocidal Compounds (AID 743244); note: potency is the fitted concentration of half-maximal effect;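 for max response: % is set by controls: 0 for no effect and ±100 for the full control effect; actives lower the fluorescent signal which means gametocytes are killed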; conditions: P. falciparum 3D7 stage III-V gametocytes, alamarBlue, 72 h; max response: stronger effect = lower value
In short: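 3D7 gametocytes, stages III–V, 20,000/well; cpd 72 h, 37 °C/5% CO2; + alamarBlue 24 h; fluor. Ex 525/Em 598.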

[4] = qHTS assay for cell viability of HEK293 cells (AID 743288); conditions: ATP luminescence (CellTiter-Glo), 18 h, stronger effect = lower value; note: % is set by controls: 0 for no effect and ±100 for the full control effect; nearly all actives have a fitted effect of over 50% in size
In short: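 The Tox21 protocol used parental HEK293 cells treated for 18 h at 37 C with compounds delivered by pintool; ATP-coupled luminescence after 30 min at room temperature gave viability.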

[5] = qHTS assay for cell viability of the p53RE-bla HCT-116 cell line (AID 743292); note: % is set by controls: 0 for no effect and ±100 for the full control effect; nearly all actives have a fitted effect of over 55% in size
In short: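 Quantitative high-throughput format: compounds in DMSO were pinned onto p53RE-bla HCT-116 cells (4,000/well) and incubated 16 h at 37 C. Total intracellular ATP, read by CellTiter-Glo luminescence, reflects viable cell number.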

[6] = qHTS assay to identify small molecule inhibitors of chordoma cells - UCH-2 (AID 1259356); note: potency is the fitted concentration of half-maximal effect
[7] = qHTS profiling for inhibitors of Plasmodium falciparum (HB3) proliferation (AID 743324); conditions: Plasmodium falciparum HB3 blood-stage proliferation; at 28.7 µM (top of the series) unless noted;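 note: 100% = DMSO vehicle wells and 0% = artemisinin-treated control wells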
In short: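 P. falciparum HB3 grown in erythrocytes (0.3% parasitemia, 2.5% hematocrit final) with compound for 72 h at 37 C, 5% CO2. Parasite DNA detected by SYBR Green after saponin/triton lysis overnight; normalized to 0.29 uM artemisinin and DMSO.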

[8] = qHTS assay to identify small molecule inhibitors of chordoma cells - UCH-1 (AID 1259355); note: nearly all actives have a fitted effect of over 55% in size; note: potency is the fitted concentration of half-maximal effect
In short: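 Cells (800/well) were seeded and left overnight at 37 C, 5% CO2, then treated with drugs at 15 concentrations plus a combination mix of auranofin, camptothecin, doxorubicin, rubitecan and topotecan. Viability after 48hr was read by CellTiter-Glo luminescence.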

Which outcome [1] does the source give for CCCCC/C=C\C/C=C\CCCCCCCC(=O)O here?
The outcome was “inactive”.

And the max response [2]?
The max response was -8.45% (inactive) and -16.5% (inactive).

And the max response [3]?
Its max response is 0.52% (inactive).

What about the max response [4] of the same compound?
The max response was -9.3% (inactive) and -9.38% (inactive).

What about the outcome [5] of the same compound?
The outcome was “inactive”.

And the Potency [6]?
The Potency was “inactive”.

What does the source list for Nc1c(Br)cc(Br)cc1CNC1CCC(O)CC1 (stereo not drawn)?
max response [3]: 19% (inactive); Potency [6]: inactive

With CN(C)CCCN1c2ccccc2C(C)(C)c2ccccc21 as the compound, how does the Potency [6] read?
The Potency was “inactive”.

With CN1CCC(CN2c3ccccc3Sc3ccccc32)C1 (stereo not drawn) as the compound, how does the remaining proliferation (% of control), lower = more inhibition [7] read?
Its remaining proliferation (% of control), lower = more inhibition is 21.8%.

And the Potency [8]?
The Potency was “inactive”.

With CC(C(=O)O)c1ccc(N2Cc3ccccc3C2=O)cc1 (stereo not drawn) as the compound, how does the max response [3] read?
The max response was 8.38% (inactive).

What about the Potency [8] of the same compound?
Its Potency is “inactive”.

Which results are given for C[C@H]1C[C@H]2[C@@H]3CCC4=CC(=O)C=C[C@]4(C)[C@@]3(F)[C@@H](O)C[C@]2(C)[C@@]1(O)C(=O)CO?
max response [2]: -19.2% (inactive); max response [3]: -4.91% (inactive); max response [4]: -14.2% (inactive); outcome [5]: inactive; Potency [6]: inactive

Which Potency [6] does the source give for CO[C@H]1C[C@@H]2CC[C@@H](C)[C@@](O)(O2)C(=O)C(=O)N2CCCC[C@H]2C(=O)O[C@H]([C@H](C)C[C@@H]2CC[C@@H](OCCO)[C@H](OC)C2)CC(=O)[C@H](C)/C=C(\C)[C@@H](O)[C@@H](OC)C(=O)[C@H](C)C[C@H](C)/C=C/C=C/C=C/1C here?
The Potency was “inactive”.

Which results are given for CC(O)CO (stereo not drawn)?
outcome [1]: inactive; max response [2]: -5.98% (inactive) and -4.66% (inactive); max response [3]: 5.22% (inactive); max response [4]: 4.22% (inactive) and 2.43% (inactive); outcome [5]: inactive; Potency [6]: inactive

Which Potency [3] does the source give for COc1ccc(C[C@H](N)C(=O)N[C@H]2[C@@H](O)[C@H](n3cnc4c(N(C)C)ncnc43)O[C@@H]2CO)cc1 here?
Its Potency is 1.05 µM (active).

And the Potency [8]?
The Potency was 11.2 µM (active).

Which Potency [6] does the source give for COc1cc2c(cc1O)CCN[C@]21CS[C@@H]2c3c(OC(C)=O)c(C)c4c(c3[C@H](COC1=O)N1[C@@H]2[C@H]2c3c(cc(C)c(OC)c3O)C[C@@H]([C@@H]1O)N2C)OCO4 here?
Its Potency is “inactive”.

What does the source list for O=S(=O)(O)c1cc(O)c2c(N=Nc3ccc(Nc4ccccc4)c4c(S(=O)(=O)O)cccc34)cc(S(=O)(=O)O)cc2c1?
max response [3]: -8.84% (inactive); Potency [8]: 15.8 µM (active)

What does the source list for CO[C@@H]1[C@@H](O[C@@H]2O[C@H](C)[C@@H](O[C@H]3C[C@@](C)(O)[C@@H](OC(=O)CC(C)C)[C@H](C)O3)[C@H](N(C)C)[C@H]2O)[C@@H](CC=O)C[C@@H](C)C(=O)/C=C/C2OC2C[C@@H](C)OC(=O)C[C@H]1OC(C)=O (stereo partly drawn)?
Potency [3]: 10 µM (active); Potency [8]: inactive

For CC(C)C(=O)OCC(=O)[C@@]12O[C@H](C3CCCCC3)O[C@@H]1C[C@H]1[C@@H]3CCC4=CC(=O)C=C[C@]4(C)[C@H]3[C@@H](O)C[C@@]12C, which Potency [6] is on record?
The Potency was “inactive”.

Which max response [3] does the source give for COc1ccc(C[C@@H](C)NC[C@H](O)c2ccc(O)c(NC=O)c2)cc1 here?
The max response was 19.6% (inactive).

What about the Potency [6] of the same compound?
Its Potency is “inactive”.

With C=C1CC[C@@H]2[C@](C)(CO)[C@H](O)CC[C@@]2(C)[C@@H]1C/C=C1/C(=O)OC[C@H]1O as the compound, how does the Potency [3] read?
Its Potency is 20 µM (active).

And the Potency [6]?
Its Potency is “inactive”.

What does the source list for O=C(O)C[C@H](O)C[C@H](O)/C=C/c1c(C2CC2)nc2ccccc2c1-c1ccc(F)cc1?
max response [3]: 4.27% (inactive); Potency [6]: inactive

For CC(=O)Oc1cc(C)c(OC(C)=O)c2ccccc12, which Potency [3] is on record?
Its Potency is 6.31 µM (active).

What about the Potency [6] of the same compound?
The Potency was “inactive”.

With N[C@H](C(=O)O)[C@@H]1CC(Cl)=NO1 as the compound, how does the max response [3] read?
The max response was 8.42% (inactive).

What about the Potency [6] of the same compound?
The Potency was “inactive”.

With C=C(NC(=O)C(=C)NC(=O)c1csc(C2=N[C@@H]3c4csc(n4)[C@H]4NC(=O)c5csc(n5)[C@H]([C@](C)(O)[C@@H](C)O)NC(=O)[C@H]5CSC(=N5)C(=CC)NC(=O)C([C@@H](C)O)NC(=O)c5csc(n5)[C@]3(CC2)NC(=O)[C@H](C)NC(=O)C(=C)NC(=O)[C@H](C)NC(=O)C([C@@H](C)CC)NC2C=Cc3c([C@H](C)O)cc(nc3C2O)C(=O)O[C@@H]4C)n1)C(N)=O (stereo partly drawn) as the compound, how does the Potency [3] read?
The Potency was 11.2 µM (active).

And the Potency [6]?
Its Potency is “inactive”.

For Cc1c(C)c2c(c(C)c1O)CC[C@@](C)(CCC[C@H](C)CCC[C@H](C)CCCC(C)C)O2, which max response [3] is on record?
The max response was 1.54% (inactive) and 7.72% (inactive).

What about the Potency [6] of the same compound?
Its Potency is “inactive”.

With CCC(=O)OCC(=O)[C@@]1(OC(=O)CC)[C@H](C)C[C@H]2[C@H]3[C@H]([C@@H](O)C[C@@]21C)[C@@]1(C)C=CC(=O)C=C1C[C@H]3Cl as the compound, how does the max response [3] read?
Its max response is -4.51% (inactive).

What about the Potency [6] of the same compound?
The Potency was “inactive”.

For CCCCC(C)(O)C/C=C/[C@H]1[C@H](O)CC(=O)[C@@H]1CCCCCCC(=O)OC (stereo partly drawn), which max response [3] is on record?
Its max response is -1.16% (inactive).

And the Potency [6]?
The Potency was “inactive”.

Which results are given for CCCCCCCCCCCC[n+]1ccc2ccccc2c1?
Potency [3]: 1.78 µM (active); Potency [6]: 25.9 µM (active)

What does the source list for CC1=C(/C=C/C(C)=C/C=C/C(C)=C/C=C/C=C(C)/C=C/C=C(C)/C=C/C2=C(C)CCCC2(C)C)C(C)(C)CCC1?
max response [3]: -12% (inactive); Potency [6]: inactive

Which max response [3] does the source give for CCCC(=O)O[C@]1(C(=O)COC(C)=O)CC[C@H]2[C@@H]3C[C@H](F)C4=CC(=O)C=C[C@]4(C)[C@@]3(F)[C@@H](O)C[C@@]21C here?
The max response was 9.8% (inactive).

And the Potency [6]?
The Potency was “inactive”.

Which max response [3] does the source give for CC1(C)S[C@@H]2[C@H](NC(=O)Cc3ccccc3)C(=O)N2[C@H]1C(=O)O here?
Its max response is 14.5% (inactive).

And the Potency [6]?
The Potency was “inactive”.

With CCC(=O)NCCC1CCc2ccc3c(c21)CCO3 (stereo not drawn) as the compound, how does the max response [3] read?
The max response was 12.4% (inactive).

What about the Potency [6] of the same compound?
The Potency was “inactive”.

With CC(=O)Oc1c(C)cc(OCC(O)CNC(C)C)c(C)c1C (stereo not drawn) as the compound, how does the Potency [3] read?
The Potency was 15.8 µM (active).

And the Potency [6]?
The Potency was “inactive”.

Which Potency [3] does the source give for OCC(S)CS (stereo not drawn) here?
The Potency was 3.98 µM (active).

What about the Potency [6] of the same compound?
Its Potency is “inactive”.

Which max response [3] does the source give for CCCC(=O)Nc1ncnc2c1ncn2[C@@H]1O[C@@H]2COP(=O)(O)O[C@H]2[C@H]1OC(=O)CCC here?
The max response was -2.66% (inactive).

And the Potency [6]?
Its Potency is “inactive”.

With CCCCCCCCCCCCCC[n+]1ccc(C)cc1 as the compound, how does the Potency [3] read?
Its Potency is 7.94 µM (active).

What about the Potency [6] of the same compound?
The Potency was 25.9 µM (active).

Which max response [3] does the source give for CC(C)NCC1CCc2cc(CO)c([N+](=O)[O-])cc2N1 (stereo not drawn) here?
Its max response is -6.43% (inactive).

And the Potency [6]?
The Potency was “inactive”.

What does the source list for CC[C@H]1OC(=O)C[C@@H](O)[C@H](C)[C@@H](O[C@@H]2O[C@H](C)[C@@H](O)[C@H](N(C)C)[C@H]2O)[C@@H](CCN2C[C@H](C)C[C@H](C)C2)C[C@@H](C)C(=O)/C=C/C(C)=C/[C@@H]1CO[C@@H]1O[C@H](C)[C@@H](O)[C@@H](OC)[C@H]1OC?
max response [3]: -0.81% (inactive); Potency [6]: inactive
